Data as given in PMC11574364.

Experiments:
Assay in all cases: protein domain microarray probed with biotinylated miRNA; Domain array: 20 mM Tris-HCl pH 7.4, 200 mM KCl, 0.2 mM EDTA, 0.05% NP40, 2 ug/ul heparin, overnight 4 C. ORF array: PBS pH 7.0 with RNase inhibitor, 100 ng RNA; high values mean tight binding
Settings in all cases: ssRNA
hnRNP-D0 = hnRNP-D0 (Homo sapiens, UniProt Q14103)
PABPC1L = PABPC1L (Homo sapiens, UniProt Q4VXU2)
NCL = NCL (Homo sapiens, UniProt P19338)
PABPN1 = target: T1, PABPN1 (Homo sapiens, UniProt Q86U42)
T1 sequence: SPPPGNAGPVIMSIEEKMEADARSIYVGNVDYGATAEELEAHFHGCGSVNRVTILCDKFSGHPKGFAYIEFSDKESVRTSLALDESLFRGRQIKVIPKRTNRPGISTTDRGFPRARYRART

CNOT4 = target: T2, CNOT4 (Homo sapiens, UniProt O95628)
T2 sequence: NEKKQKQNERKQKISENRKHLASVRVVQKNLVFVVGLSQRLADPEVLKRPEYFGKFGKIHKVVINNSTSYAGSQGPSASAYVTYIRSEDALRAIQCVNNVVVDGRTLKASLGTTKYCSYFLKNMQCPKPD

CSTF2 = target: T3, CSTF2 (Homo sapiens, UniProt P33240)
T3 sequence: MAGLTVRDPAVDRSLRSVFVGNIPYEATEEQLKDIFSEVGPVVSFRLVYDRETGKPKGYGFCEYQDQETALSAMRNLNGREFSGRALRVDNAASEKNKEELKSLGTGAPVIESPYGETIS

hnRNP-A/B = hnRNP-A/B (Homo sapiens, UniProt Q99729)
Chain of hnRNP-A/B (Q99729 50-250): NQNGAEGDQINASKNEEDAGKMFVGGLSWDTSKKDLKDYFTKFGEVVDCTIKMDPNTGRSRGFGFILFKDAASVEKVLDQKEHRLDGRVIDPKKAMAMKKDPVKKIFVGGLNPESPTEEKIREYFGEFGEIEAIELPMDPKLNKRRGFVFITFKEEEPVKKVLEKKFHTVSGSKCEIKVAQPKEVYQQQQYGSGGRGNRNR

CPSF7 = target: T4, CPSF7 (Homo sapiens, UniProt Q8N684)
T4 sequence: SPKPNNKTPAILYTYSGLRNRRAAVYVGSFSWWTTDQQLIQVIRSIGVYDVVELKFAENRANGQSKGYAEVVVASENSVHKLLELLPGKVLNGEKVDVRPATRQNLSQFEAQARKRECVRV

HNRNPA1L2 = HNRNPA1L2 (Homo sapiens, UniProt Q32P51)
Chain of HNRNPA1L2 (Q32P51 1-205): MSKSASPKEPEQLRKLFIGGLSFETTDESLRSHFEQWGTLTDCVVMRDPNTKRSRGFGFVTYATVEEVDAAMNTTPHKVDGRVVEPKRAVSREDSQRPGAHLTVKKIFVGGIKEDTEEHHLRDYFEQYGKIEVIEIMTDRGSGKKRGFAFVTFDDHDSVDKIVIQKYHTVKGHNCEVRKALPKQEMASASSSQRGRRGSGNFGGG

DAZ4 = target: T5, DAZ4 (Homo sapiens, UniProt Q86SG3)
T5 sequence: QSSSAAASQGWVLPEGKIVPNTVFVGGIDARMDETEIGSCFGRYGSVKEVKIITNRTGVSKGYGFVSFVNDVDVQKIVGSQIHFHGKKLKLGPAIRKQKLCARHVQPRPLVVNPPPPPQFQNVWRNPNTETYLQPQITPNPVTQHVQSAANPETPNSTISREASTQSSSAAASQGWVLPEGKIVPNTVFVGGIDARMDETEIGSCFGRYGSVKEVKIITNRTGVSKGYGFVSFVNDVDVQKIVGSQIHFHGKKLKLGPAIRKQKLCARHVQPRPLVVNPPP

hnRNP-M(1-2) = target: T6, hnRNP-M(1-2) (Homo sapiens, UniProt P52272)
T6 sequence: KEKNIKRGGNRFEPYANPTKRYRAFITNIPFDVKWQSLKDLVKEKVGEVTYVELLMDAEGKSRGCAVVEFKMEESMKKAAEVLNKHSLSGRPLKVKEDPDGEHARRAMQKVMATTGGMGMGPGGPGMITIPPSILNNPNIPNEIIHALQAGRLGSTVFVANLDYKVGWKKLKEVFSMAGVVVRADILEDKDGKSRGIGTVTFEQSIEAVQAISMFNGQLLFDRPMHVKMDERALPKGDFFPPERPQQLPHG

hnRNP-A3 = hnRNP-A3 (Homo sapiens, UniProt P51991)
Chain of hnRNP-A3 (P51991 15-225): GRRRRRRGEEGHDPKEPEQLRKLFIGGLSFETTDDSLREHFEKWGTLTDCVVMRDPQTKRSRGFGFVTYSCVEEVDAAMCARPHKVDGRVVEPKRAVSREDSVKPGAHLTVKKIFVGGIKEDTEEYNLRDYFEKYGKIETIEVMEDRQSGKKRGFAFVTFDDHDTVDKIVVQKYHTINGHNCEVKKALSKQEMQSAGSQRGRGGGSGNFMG

LARP7(2) = target: T7, LARP7(2) (Homo sapiens, UniProt Q4G0J3)
T7 sequence: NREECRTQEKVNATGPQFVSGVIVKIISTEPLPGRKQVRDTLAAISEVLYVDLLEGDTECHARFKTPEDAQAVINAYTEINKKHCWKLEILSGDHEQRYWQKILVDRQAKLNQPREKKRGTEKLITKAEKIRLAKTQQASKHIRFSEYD

hnRNP-A1 = hnRNP-A1 (Homo sapiens, UniProt P09651)
Chain of hnRNP-A1 (P09651 1-205): as the sequence (Q32P51 1-205) above, with A5E, T74A, T75R, K171N, P182S, R197S counted along it

eIF3-delta = eIF3-delta (Homo sapiens, UniProt O75821)
Chain of eIF3-delta (O75821 220-320, stated change not applied): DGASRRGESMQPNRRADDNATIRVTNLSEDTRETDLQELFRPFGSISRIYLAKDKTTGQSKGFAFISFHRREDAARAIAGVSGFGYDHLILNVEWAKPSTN

hnRNP-R = target: T8, hnRNP-R (Homo sapiens, UniProt O43390)
T8 sequence: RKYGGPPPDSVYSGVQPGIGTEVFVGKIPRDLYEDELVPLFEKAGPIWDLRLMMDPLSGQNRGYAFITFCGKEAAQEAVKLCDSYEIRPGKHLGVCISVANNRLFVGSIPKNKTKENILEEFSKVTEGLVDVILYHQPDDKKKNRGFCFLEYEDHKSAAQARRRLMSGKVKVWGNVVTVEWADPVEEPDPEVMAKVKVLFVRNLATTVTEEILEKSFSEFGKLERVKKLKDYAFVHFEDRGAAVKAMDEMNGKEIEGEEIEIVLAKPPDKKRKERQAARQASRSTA

DAZ1 = target: T9, DAZ1 (Homo sapiens, UniProt Q9NQZ3)
T9 sequence: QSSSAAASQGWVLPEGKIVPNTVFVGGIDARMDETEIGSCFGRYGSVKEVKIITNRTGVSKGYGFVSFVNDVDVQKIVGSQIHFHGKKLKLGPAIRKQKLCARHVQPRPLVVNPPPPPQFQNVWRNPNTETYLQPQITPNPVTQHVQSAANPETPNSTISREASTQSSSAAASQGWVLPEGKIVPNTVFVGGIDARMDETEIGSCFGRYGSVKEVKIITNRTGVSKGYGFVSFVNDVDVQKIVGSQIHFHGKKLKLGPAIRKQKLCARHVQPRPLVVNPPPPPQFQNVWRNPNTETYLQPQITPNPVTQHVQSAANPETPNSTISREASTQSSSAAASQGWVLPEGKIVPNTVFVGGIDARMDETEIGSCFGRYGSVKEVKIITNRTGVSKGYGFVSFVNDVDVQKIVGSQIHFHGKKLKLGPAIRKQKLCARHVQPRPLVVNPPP

G3BP-1 = G3BP-1 (Homo sapiens, UniProt Q13283)
Chain of G3BP-1 (Q13283 320-435): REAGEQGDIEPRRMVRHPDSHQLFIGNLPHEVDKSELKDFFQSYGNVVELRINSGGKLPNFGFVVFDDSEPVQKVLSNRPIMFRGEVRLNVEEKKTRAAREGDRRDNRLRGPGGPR

DRBP1(3-4) = target: T10, DRBP1(3-4) (Homo sapiens, UniProt Q8IUH3)
T10 sequence: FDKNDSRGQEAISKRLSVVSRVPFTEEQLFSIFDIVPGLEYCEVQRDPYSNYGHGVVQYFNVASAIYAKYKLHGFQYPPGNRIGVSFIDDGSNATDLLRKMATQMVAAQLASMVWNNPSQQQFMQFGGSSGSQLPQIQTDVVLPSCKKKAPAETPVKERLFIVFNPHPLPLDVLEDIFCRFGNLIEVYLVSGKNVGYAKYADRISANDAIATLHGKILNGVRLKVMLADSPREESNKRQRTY

LKAP = target: T11, LKAP (Homo sapiens, UniProt Q9Y4F3)
T11 sequence: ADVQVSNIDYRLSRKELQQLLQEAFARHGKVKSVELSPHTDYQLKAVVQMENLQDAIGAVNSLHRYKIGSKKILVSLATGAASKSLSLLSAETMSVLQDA

Chain of PABPC1L (Q4VXU2 1-390): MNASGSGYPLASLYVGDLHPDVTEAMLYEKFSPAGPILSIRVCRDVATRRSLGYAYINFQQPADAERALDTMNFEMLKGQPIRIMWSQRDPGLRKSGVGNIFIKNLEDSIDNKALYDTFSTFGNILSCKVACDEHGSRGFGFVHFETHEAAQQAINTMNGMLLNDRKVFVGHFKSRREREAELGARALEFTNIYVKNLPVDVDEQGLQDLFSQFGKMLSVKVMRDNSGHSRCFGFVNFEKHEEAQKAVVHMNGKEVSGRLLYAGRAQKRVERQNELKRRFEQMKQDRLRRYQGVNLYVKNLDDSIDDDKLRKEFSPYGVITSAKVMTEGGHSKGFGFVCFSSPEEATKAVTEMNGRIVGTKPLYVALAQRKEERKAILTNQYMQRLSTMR
Chain of hnRNP-D0 (Q14103 80-280): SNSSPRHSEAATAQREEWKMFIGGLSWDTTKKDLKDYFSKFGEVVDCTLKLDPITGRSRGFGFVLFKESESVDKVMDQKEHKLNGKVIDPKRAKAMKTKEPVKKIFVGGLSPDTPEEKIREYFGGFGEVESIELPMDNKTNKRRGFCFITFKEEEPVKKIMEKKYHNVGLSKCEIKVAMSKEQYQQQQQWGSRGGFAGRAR
Chain of NCL (P19338 288-670): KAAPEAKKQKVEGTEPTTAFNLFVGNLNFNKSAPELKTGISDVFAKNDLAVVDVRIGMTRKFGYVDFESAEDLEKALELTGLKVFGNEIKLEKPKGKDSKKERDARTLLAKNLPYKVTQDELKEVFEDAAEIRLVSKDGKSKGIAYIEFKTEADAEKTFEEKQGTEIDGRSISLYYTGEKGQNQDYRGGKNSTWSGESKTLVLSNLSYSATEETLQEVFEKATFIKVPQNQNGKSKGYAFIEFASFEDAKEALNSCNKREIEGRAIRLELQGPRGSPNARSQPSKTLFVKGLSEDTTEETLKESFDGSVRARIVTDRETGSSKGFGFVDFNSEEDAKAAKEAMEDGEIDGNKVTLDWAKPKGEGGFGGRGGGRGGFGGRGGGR

Sequence | binding signal (hnRNP-D0) | binding signal (PABPC1L) | binding signal (NCL) | binding signal (PABPN1) | binding signal (CNOT4) | binding signal (CSTF2) | binding signal (hnRNP-A/B) | binding signal (CPSF7) | binding signal (HNRNPA1L2) | binding signal (DAZ4) | binding signal (hnRNP-M(1-2)) | binding signal (hnRNP-A3) | binding signal (LARP7(2)) | binding signal (hnRNP-A1) | binding signal (eIF3-delta) | binding signal (hnRNP-R) | binding signal (DAZ1) | binding signal (G3BP-1) | binding signal (DRBP1(3-4)) | binding signal (LKAP)
UGAGGUAGUAGGUUGUAUAGUU | 580 ± 40.2 fluorescence intensity | 626 ± 62.6 fluorescence intensity | 1458 ± 3.11 fluorescence intensity | 2100 ± 89.2 fluorescence intensity | 73.77 ± 0.226 fluorescence intensity | 546 ± 37.1 fluorescence intensity | 453 ± 6.64 fluorescence intensity | 21.4 ± 4.04 fluorescence intensity | 226 ± 23.1 fluorescence intensity | 215 ± 41.8 fluorescence intensity | 581.3 ± 5.61 fluorescence intensity | 952 ± 63 fluorescence intensity | 179 ± 11.7 fluorescence intensity | 22 ± 6.92 fluorescence intensity | 80.4 ± 7.03 fluorescence intensity | 109 ± 5.8 fluorescence intensity | 193 ± 22.1 fluorescence intensity | 286 ± 21.3 fluorescence intensity | – | –
AGAGGUAGUAGGUUGCAUAGUU | 1690 ± 40.2 fluorescence intensity | 1740 ± 116 fluorescence intensity | 3640 ± 50 fluorescence intensity | 3510 ± 43.1 fluorescence intensity | 230 ± 7.35 fluorescence intensity | 1640 ± 152 fluorescence intensity | 1830 ± 93.1 fluorescence intensity | 48.3 ± 8.88 fluorescence intensity | 630 ± 43.3 fluorescence intensity | 934 ± 29.1 fluorescence intensity | 1710 ± 32.8 fluorescence intensity | 2440 ± 28.8 fluorescence intensity | 400 ± 39.4 fluorescence intensity | 62.9 ± 11.7 fluorescence intensity | 231 ± 8.61 fluorescence intensity | 362 ± 6.89 fluorescence intensity | 814 ± 10.2 fluorescence intensity | 1220 ± 45.7 fluorescence intensity | 63.1 ± 5.42 fluorescence intensity | 41.4 ± 3.31 fluorescence intensity
UAGCUUAUCAGACUGAUGUUGA | 106 ± 5.55 fluorescence intensity | 126 ± 31.5 fluorescence intensity | 1820 ± 62.5 fluorescence intensity | 329 ± 38.4 fluorescence intensity | 35.05 ± 0.099 fluorescence intensity | 142 ± 42.3 fluorescence intensity | 108 ± 7.62 fluorescence intensity | – | – | 570 ± 34.9 fluorescence intensity | 584 ± 19 fluorescence intensity | 80.5 ± 23 fluorescence intensity | 66.2 ± 4.35 fluorescence intensity | – | 20.5 ± 2.47 fluorescence intensity | – | 550 ± 15.3 fluorescence intensity | 219 ± 29.7 fluorescence intensity | – | –
CAGUGCAAUGAUGAAAGGGCAU | 338 ± 13.6 fluorescence intensity | 990.7 ± 2.47 fluorescence intensity | 2833 ± 25.8 fluorescence intensity | 2170 ± 30.4 fluorescence intensity | 235.49 ± 0.198 fluorescence intensity | 484 ± 5.24 fluorescence intensity | 1111 ± 3.46 fluorescence intensity | 47.8 ± 6.69 fluorescence intensity | 236 ± 20 fluorescence intensity | 178.74 ± 0.0495 fluorescence intensity | 946.9 ± 2.02 fluorescence intensity | 1370 ± 25 fluorescence intensity | 288 ± 8.61 fluorescence intensity | 40.7 ± 3.35 fluorescence intensity | 113 ± 14 fluorescence intensity | 113 ± 6.25 fluorescence intensity | 153 ± 10.6 fluorescence intensity | 1860 ± 70.5 fluorescence intensity | 77 ± 15.6 fluorescence intensity | 37.5 ± 1.56 fluorescence intensity
UGAGGUAGUAGGUUGUGUGGUU | 1275 ± 12.6 fluorescence intensity | 1150 ± 102 fluorescence intensity | 2320 ± 38.6 fluorescence intensity | 2208 ± 3.21 fluorescence intensity | 448 ± 8.85 fluorescence intensity | 1760 ± 71.7 fluorescence intensity | 1294 ± 7.55 fluorescence intensity | 106 ± 4.55 fluorescence intensity | 551 ± 58 fluorescence intensity | 843.32 ± 0.516 fluorescence intensity | 1470 ± 31 fluorescence intensity | 1660 ± 31.6 fluorescence intensity | 632 ± 5.09 fluorescence intensity | 77.3 ± 27.2 fluorescence intensity | 338 ± 7.23 fluorescence intensity | 693 ± 1.68 fluorescence intensity | 709 ± 20.1 fluorescence intensity | 1380 ± 17 fluorescence intensity | 117 ± 36.4 fluorescence intensity | 91.94 ± 0.665 fluorescence intensity
UGAGGUAGUAGGUUGUAUGGUU | 1386 ± 9.72 fluorescence intensity | 1355 ± 13.5 fluorescence intensity | 2733 ± 6.99 fluorescence intensity | 2730 ± 37.5 fluorescence intensity | 263.8 ± 1.66 fluorescence intensity | 877 ± 50.3 fluorescence intensity | 1148 ± 9.7 fluorescence intensity | 58.9 ± 3.79 fluorescence intensity | 644 ± 46.8 fluorescence intensity | 778 ± 25.6 fluorescence intensity | 1452 ± 3.71 fluorescence intensity | 1730 ± 33.6 fluorescence intensity | 511 ± 8.38 fluorescence intensity | 74.6 ± 1.05 fluorescence intensity | 262 ± 21.2 fluorescence intensity | 666 ± 24.3 fluorescence intensity | 673 ± 9.53 fluorescence intensity | 1240 ± 13.5 fluorescence intensity | 95.6 ± 13.4 fluorescence intensity | 65.2 ± 2.55 fluorescence intensity
